This is an account of results in PubChem BioAssay.

For test [1], the target named is Regulator of G-protein signaling 16 (Homo sapiens) (UniProt O15492). The test is described as follows: small molecules altering RGS protein interactions with GNAO1 – biochemical, multiplexed beads, flow cytometry, RGS4/7/8/16/19, primary screen (AID 1504).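 Further: fluorescently labeled Galpha-o bound to GDP with aluminium fluoride binding biotinylated RGS beads.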 The conditions noted are these: multiplexed bead flow cytometry, measured here: RGS16 interaction, at 10 µM. Background: Flow cytometry measures light scatter and fluorescence of single cells or particles in a stream.

The target in test [2] is Regulator of G-protein signaling 19 (Homo sapiens) (UniProt P49795). The description is as above. Conditions: multiplexed bead flow cytometry, measured here: RGS19 interaction, at 10 µM.
Test [3] deals with Regulator of G-protein signaling 7 (Homo sapiens) (UniProt P49802). The test is described as above. Conditions: multiplexed bead flow cytometry, measured here: RGS7 interaction, at 10 µM.
The target in test [4] is Regulator of G-protein signaling 8 (Homo sapiens) (UniProt P57771). The test is described as above. Conditions: multiplexed bead flow cytometry, measured here: RGS8 interaction, at 10 µM.
A short description of test [5]: interference with biotin-avidin bead interaction – biochemical, flow cytometry, bead-based, counter-screen for RGS protein interaction modulators (AID 1783;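 active means inhibition above 50%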;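 further: median green fluorescence of gated singlet beads compared with DMSO control wells; 0% = DMSO wells and 100% = complete loss of bead fluorescence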). The conditions noted are these: streptavidin beads, fluorescein-biotin binding; at 10 µM, stronger effect = higher value.
The target of test [6] is Guanine nucleotide-binding protein G(o) subunit alpha (Homo sapiens) (UniProt P09471). The test is described as follows: retest of RGS8-Galphao interaction hits – biochemical, multiplexed bead flow cytometry, single concentration, confirmation (AID 1836).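 Further: Galphao activated as GDP AlF4 complex before binding bead RGS8.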 Conditions: bead-based flow cytometry RGS8-Galphao binding, fluorescence; at 10 µM; actives lie on both sides.
For test [7] the target is unchanged. The test is described as follows: retest of RGS7-Galphao interaction hits – biochemical, multiplexed bead flow cytometry, single concentration, confirmation (AID 1837; in the data active means response below about 75% or above about 130%; inactive means in between;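 further: fluorescent Galphao activated with GDP and aluminum fluoride binding bead-coupled RGS7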). Conditions: bead-based flow cytometry RGS7-Galphao binding; at 10 µM; actives lie on both sides.
Test [8] deals with Regulator of G-protein signaling 16 (Homo sapiens) + Guanine nucleotide-binding protein G(o) subunit alpha (Homo sapiens) (UniProt O15492+P09471). The experiment in a line: RGS16 and Galphao interaction regulators – biochemical, single concentration, multiplexed bead flow cytometry, confirmation (AID 1838; in the data active means response below about 74% or above about 130%; inactive means in between;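 further: Galphao activated as the GDP aluminium fluoride complex binding bead-coupled RGS16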). The conditions noted are these: bead-based flow cytometry, at 10 µM, actives lie on both sides.

Test [9] addresses Guanine nucleotide-binding protein G(o) subunit alpha (Homo sapiens) (UniProt P09471). The experiment in a line: RGS4 and Galphao interaction regulators – biochemical, single concentration, multiplexed bead flow cytometry, confirmation (AID 1840; in the data active means binding response below about 74% or above about 130%; inactive means in between). Conditions: at 10 µM, actives lie on both sides.
Test [10] addresses Guanine nucleotide-binding protein G(o) subunit alpha (Homo sapiens) + Regulator of G-protein signaling 19 (Homo sapiens) (UniProt P09471+P49795). The experiment in a line: RGS19 interaction with Gαo, hit retest – biochemical, single point, multiplexed bead flow cytometry, confirmation (AID 1841; in the data active means response below about 50% or above about 160%; inactive means in between;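 further: 100% = no compound control and 0% = blank background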). The conditions noted are these: bead-based flow cytometry RGS19-Galphao binding; at 10 µM; actives lie on both sides.

Test [11] can be described thus: rapamycin-like changes in RPL19A-GFP expression – cell-based, S. cerevisiae, multiplex flow cytometry, primary screen (AID 1862; in the data active means percent of DMSO control GFP below about 86%;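 further: lower values mimic rapamycin by blocking the RPL19A rise seen in DMSO cells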). The conditions noted are these: S. cerevisiae RPL19A-GFP strain, flow cytometry fluorescence, 3 h; at 10 µM; stronger effect = lower value.
Test [12] can be described thus: TOR pathway GLN3 branch reporter MEP2-GFP changes – S. cerevisiae, multiplex flow cytometry, primary screen (AID 1867;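 active means GFP response, as percent of the DMSO control, above the screen-wide mean plus 3 SD, about 139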;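 further: median GFP channel fluorescence of barcode-gated MEP2-GFP cells measured by flow cytometry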). Conditions: S. cerevisiae MEP2-GFP strain, 3 h, at 10 µM, stronger effect = higher value, 100% means same as DMSO wells.
A short description of test [13]: TOR pathway RTG branch CIT2 reporter changes – S. cerevisiae, GFP fusion, multiplex flow cytometry, primary screen (AID 1870;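 active means percent response above a set limit, the screen-wide mean plus 3 SD, cut at about 130% in these data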;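 further: barcoded CIT2-GFP strain pooled with four other GFP strains with rapamycin as positive control; median GFP fluorescence per well over plate mean of DMSO wells so 100% = DMSO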). Conditions: S. cerevisiae CIT2-GFP expression, 3 h, at 10 µM, stronger effect = higher value.
Test [14] can be described thus: TOR pathway LAP4-GFP level changes – S. cerevisiae, multiplex flow cytometry, primary screen (AID 1873;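 active means GFP signal, as percent of the solvent control, above the screen mean plus 3 SD, about 149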). The conditions noted are these: S. cerevisiae LAP4-GFP expression, 3 h, at 10 µM, stronger effect = higher value.
The nature of test [15]: yeast AGP1-GFP level changes, GLN3 branch – cell-based, multiplex flow cytometry, S. cerevisiae, primary screen (AID 1887;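 active means GFP signal above the screen-wide mean plus 3 SD, that is over about 124.5% of the solvent control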;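 further: AGP1-GFP fusion strain of S. cerevisiae within a five-strain barcoded multiplex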). Conditions: 3 h, at 10 µM, stronger effect = higher value.
Test [16] can be described thus: hit retest on RPL19A-GFP reporter strain – cell-based, S. cerevisiae, flow cytometry, cherry picks, mother/daughter gates, confirmation (AID 2270;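 active means GFP response below 50% of the DMSO control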). The conditions noted are these: 3 h, at 10 µM, stronger effect = lower value, 100 = same GFP as DMSO wells.
Test [17] is described as follows: yeast TOR pathway reporter LAP4-GFP change – cell-based, cherry picks, flow cytometry, mother/daughter gates, confirmation (AID 2271;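 active means GFP response above 150% of the DMSO control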;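 further: ratio of sample to DMSO plate mean so 100% equals DMSO level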). The conditions noted are these: S. cerevisiae LAP4-GFP strain, 3 h, at 10 µM, stronger effect = higher value, 100 means same as DMSO control.
The nature of test [18]: TOR pathway reporter MEP2-GFP, retest of hits – S. cerevisiae, flow cytometry GFP, cherry picks, confirmation (AID 2272;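 active means GFP response above 150% of the DMSO control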;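 further: ratio of well signal to plate DMSO mean so 100% equals DMSO level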). The conditions noted are these: S. cerevisiae MEP2-GFP strain, 3 h, at 10 µM, stronger effect = higher value.
Test [19] in a line: TOR pathway CIT2 reporter hit retest – S. cerevisiae, GFP fusion, cherry picks, mother/daughter gates, confirmation (AID 2274;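 active means GFP response above 150% of the DMSO level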). Conditions: S. cerevisiae CIT2-GFP strain, flow cytometry, 3 h, at 10 µM, stronger effect = higher value.
Test [20] can be described thus: reduced mouse 2C T cell binding to pMHC/ICAM-1 vesicles – MLPCN validation set, flow cytometry, LFA-1/ICAM-1 modulator project, pilot screen (AID 2523;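 active means response below a set limit, under 55% cells CD8-positive and vesicle-bound, and CD8 cells' 90th-percentile brightness under 279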;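 on vesicle binding response: mean PE anti-B7-1 fluorescence of CD8+ cells relative to row control; 100% = QL9-loaded vesicles with DMSO vehicle in the same plate row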). The conditions noted are these: 2C mouse CD8+ T cells, at 7 µM, stronger effect = lower value; double positive events: measured here: CD8+/vesicle+ event percentage.
Setting [21] is: measured here: daughter cell gate.
Setting [22] is: measured here: mother cell gate.
[23] abbreviates: measured here: daughter cell gate response.
Setting [24] is: measured here: mother cell gate response.

Inconclusive results are not listed. The list shows a part of the results. The source made the active and inactive calls. Unless noted, no stated cut-off is given here; in the data, active means binding response below about 72% or above about 130%; inactive means in between.

Sequence of Guanine nucleotide-binding protein G(o) subunit alpha (Homo sapiens) + Regulator of G-protein signaling 19 (Homo sapiens) (P09471 whole entry, looked up): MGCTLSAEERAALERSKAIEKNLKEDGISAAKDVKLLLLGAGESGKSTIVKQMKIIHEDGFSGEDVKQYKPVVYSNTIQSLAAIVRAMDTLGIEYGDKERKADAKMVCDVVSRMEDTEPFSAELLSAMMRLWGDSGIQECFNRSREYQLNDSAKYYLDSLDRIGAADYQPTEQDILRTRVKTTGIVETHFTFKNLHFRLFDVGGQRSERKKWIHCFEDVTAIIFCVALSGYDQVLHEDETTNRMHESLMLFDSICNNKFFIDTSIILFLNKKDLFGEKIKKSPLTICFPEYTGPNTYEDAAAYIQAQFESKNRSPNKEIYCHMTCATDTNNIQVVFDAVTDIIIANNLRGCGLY
Sequence of Guanine nucleotide-binding protein G(o) subunit alpha (Homo sapiens) + Regulator of G-protein signaling 19 (Homo sapiens) (P49795 whole entry, looked up): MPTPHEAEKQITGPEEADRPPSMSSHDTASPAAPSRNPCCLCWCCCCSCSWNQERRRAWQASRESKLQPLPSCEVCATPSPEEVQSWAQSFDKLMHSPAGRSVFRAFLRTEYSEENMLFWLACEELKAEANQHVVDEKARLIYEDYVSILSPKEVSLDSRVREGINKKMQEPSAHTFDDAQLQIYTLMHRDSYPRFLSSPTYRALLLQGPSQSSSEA
Sequence of Guanine nucleotide-binding protein G(o) subunit alpha (Homo sapiens) (P09471 whole entry, looked up): as the sequence (P09471 whole entry, looked up) above
Sequence of Regulator of G-protein signaling 16 (Homo sapiens) + Guanine nucleotide-binding protein G(o) subunit alpha (Homo sapiens) (O15492 whole entry, looked up): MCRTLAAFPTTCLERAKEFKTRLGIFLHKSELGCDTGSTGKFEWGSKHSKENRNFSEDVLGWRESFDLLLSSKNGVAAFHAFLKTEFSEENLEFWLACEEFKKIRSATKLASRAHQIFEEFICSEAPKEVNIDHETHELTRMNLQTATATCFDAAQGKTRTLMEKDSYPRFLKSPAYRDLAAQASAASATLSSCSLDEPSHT
Sequence of Regulator of G-protein signaling 16 (Homo sapiens) + Guanine nucleotide-binding protein G(o) subunit alpha (Homo sapiens) (P09471 whole entry, looked up): as the sequence (P09471 whole entry, looked up) above

The inhibition is the change of the read-out against control, counted positive when it falls. With `Cc1ccccc1CS(=O)(=O)CC1(O)CCN(C(=O)c2cccc(C(F)(F)F)c2)CC1`, the RGS16–Galpha-o binding response in test [1] was found to be 106%. Also, in test [2], the RGS19–Galpha-o binding response is 115%. The molecule further registered an RGS7–Galpha-o binding response in test [3] of 157%. In test [4], the RGS8–Galpha-o binding response was 100%. The inhibition in [5] was 2.5% (inactive). Besides, the binding response (% of control) is 104% (inactive) in test [6] and 105% (inactive) in test [9]. Further, the response (percent of control binding) in test [7] was 105% (inactive); in [10], 78.9% (inactive). Besides, in test [8], the response (% of control binding) was 102% (inactive).
Take `N#Cc1nc(COc2ccc(-c3ccccc3)cc2)oc1NCc1cccnc1`: the RGS16–Galpha-o binding response in test [1] is 0%. The molecule further registered an RGS19–Galpha-o binding response in test [2] of 78.7%. For the same molecule, the RGS7–Galpha-o binding response in [3] is 202%. Further, in test [4], the RGS8–Galpha-o binding response was determined as 167%. Further, the inhibition in test [5] was 6.8% (inactive). Moreover, the binding response (% of control) in test [6] is 156% [activator] (active); in test [9], 376% [activator] (active). Besides, the response (percent of control binding) in test [7] was 517% [activator] (active); in test [10], 565% (active). For the same molecule, the response (% of control binding) in test [8] was 364% [activator] (active).
With `Cc1cc(C)n(CC(O)CN(c2ccccc2)S(=O)(=O)c2ccc3ccccc3c2)n1` (stereo not given), the RGS16–Galpha-o binding response in [1] was -6.51%. The RGS19–Galpha-o binding response in [2] was found to be 163%. Besides, in [3], the RGS7–Galpha-o binding response is 1.45%. The RGS8–Galpha-o binding response in test [4] is 15%. The inhibition in test [5] is 1.1% (inactive). In addition, the values for the binding response (% of control) in [6] and in [9] were 101% (inactive) and 104% (inactive), respectively. Further, the response (percent of control binding) in test [7] is 104% (inactive); in test [10] it was 98.9% (inactive). The response (% of control binding) in test [8] was 103% (inactive).
As to `Cc1cccc(S(=O)(=O)CC(=O)Nc2nc(-c3ccccc3)cs2)c1`, in test [1], the RGS16–Galpha-o binding response stood at 239%. For the same molecule, the RGS19–Galpha-o binding response in [2] is 101%. Moreover, the RGS7–Galpha-o binding response in test [3] is 130%. In test [4], this molecule registered an RGS8–Galpha-o binding response of 118%. Further, in test [5], the inhibition was 1.7% (inactive). For the same molecule, the binding response (% of control) in [6] was 101% (inactive); in test [9] it was 103% (inactive). Besides, the figures for the response (percent of control binding) in test [7] and in test [10] were 106% (inactive) and 105% (inactive), respectively. Moreover, in test [8], the response (% of control binding) was 98.5% (inactive).
Turning to `CCOC(=O)CCP(=O)(O)C(O)(c1ccccc1)c1ccccc1`, the inhibition in test [5] is 2.2% (inactive). The values for the binding response (% of control) in test [6] and in test [9] were 99.3% (inactive) and 100% (inactive), respectively. The response (percent of control binding) in [7] was 101% (inactive); in [10], 99.5% (inactive). In addition, the response (% of control binding) in test [8] was 101% (inactive).
As for `O=[N+]([O-])c1cccc2cn[nH]c12`, the percent of DMSO control GFP in test [11] was 94.4% (inactive). Moreover, the GFP response vs DMSO was 155% (active) in test [12]; 91.3% (inactive) in test [14]; 97.3% (inactive) in test [16]; 96.4% in test [16] (setting [21]); 95.2% in [16] (setting [22]); 106% (inactive) in test [18]. Besides, the percent response of DMSO control in test [13] is 114% (inactive). For the same molecule, the GFP response, % of DMSO in test [15] is 94.2% (inactive); in [19], 103% (inactive); in [19] (setting [21]), 101%; in test [19] (setting [22]), 103%. Also, the GFP response relative to DMSO is 98.9% (inactive) in test [17], 97.5% in [17] (setting [23]) and 99.5% in [17] (setting [24]). Further, the double positive events in test [20] came to 51.9%. Further, the vesicle binding response in test [20] was 56% (active).
Consider `CC(=O)[C@@]1(O)CC[C@H]2[C@@H]3C[C@H](C)C4=CC(=O)CC[C@]4(C)[C@H]3CC[C@@]21C`, for which the percent of DMSO control GFP in [11] is 90.2% (inactive). The GFP response vs DMSO was 114% (inactive) in test [12]; 78.1% (inactive) in [14]; 94.8% (inactive) in test [16]; 96.1% in [16] (setting [21]); 95.1% in test [16] (setting [22]); 92% (inactive) in test [18]. Further, the percent response of DMSO control in test [13] was 96.6% (inactive). In addition, the GFP response, % of DMSO is 96.6% (inactive) in test [15], 98.3% (inactive) in test [19], 101% in [19] (setting [21]) and 96.1% in [19] (setting [22]). The GFP response relative to DMSO in test [17] was 94.1% (inactive); in test [17] (setting [23]) it was 92.8%; in [17] (setting [24]) it was 92.9%. In [20], this molecule had a double positive events of 72%. Moreover, the vesicle binding response in test [20] was 363% (inactive).
